Screens deposited in PubChem by NMMLSC.
VLA-4 inh – inhibition in human VLA-4 binding assay, primary screen, VLA-4 allosteric modulator project, MLPCN library, flow cytometry, VLA-4 expressing cells. Integrin alpha-4 (Homo sapiens), P13612. ligand binding flow cytometry. inhibition, % (about 7 µM as worked out from the volumes in the protocol). 330,000 compounds, 0.2% hits; in the data active means inhibition above about 50%
RPL19A-GFP yeast – RPL19A-GFP expression modulators in yeast, primary screen, cell-based, S. cerevisiae, multiplex flow cytometry, MLPCN. S. cerevisiae RPL19A-GFP strain, 3 h; stronger effect = lower value. 330,000 compounds, 0.3% hits. percent response vs DMSO, % at 10 µM;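 active means percent response vs DMSO below 50%; inconclusive means fewer than 70 events counted for the yeast strain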;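 further: median channel GFP fluorescence of the barcoded RPL19A-GFP strain; ratio of sample median GFP to plate DMSO average so 100% = DMSO; lower means less RPL19A-GFP as with rapamycin TOR inhibition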
CIT2-GFP yeast – modulators of CIT2-GFP expression in yeast, primary screen, S. cerevisiae, GFP fusion, multiplex flow cytometry, MLPCN library. 320,000 compounds, 0.065% hits. S. cerevisiae CIT2-GFP strain, 3 h; 100 means same as DMSO wells. GFP response vs DMSO, % at 10 µM. AID 2029, 2009;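 active means GFP response relative to DMSO above a set limit, near the screen mean plus 3 SD, cut at about 150% in these data; inconclusive means Fewer than 70 cells measured for a yeast strain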;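 further: ratio of well median GFP fluorescence to mean of DMSO wells on the plate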
AGP1 TOR yeast – modulators of AGP1-GFP expression in yeast TOR pathway, primary screen, cell-based, multiplex flow cytometry, S. cerevisiae, MLPCN library | GFP response vs DMSO, % at 10 µM | 3 h; GFP as percent of DMSO wells | 320,000 compounds, 0.02% hits | AID 2066, 2009;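 active means GFP response relative to DMSO above a set limit, near screen average plus 3 SD, cut at about 150% in these data; inconclusive means fewer than 70 cells counted for the yeast strain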;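 further: median GFP channel fluorescence of the gated AGP1 strain per well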
LAP4-GFP MLPCN – modulators of LAP4-GFP expression in yeast, primary screen, S. cerevisiae, multiplex flow cytometry, MLPCN library. 3 h; median GFP as percent of DMSO wells. GFP response vs DMSO, % at 10 µM. 320,000 compounds, 0.34% hits;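 active means GFP response vs DMSO above a set limit, about the screen mean plus 3 SD, cut at about 150% in these data; inconclusive means under 70 cell events counted for the yeast strain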
MEP2-GFP yeast – modulators of MEP2-GFP levels in yeast, primary screen, S. cerevisiae, multiplex flow cytometry, MLPCN library; S. cerevisiae MEP2-GFP strain, 3 h; 100% = DMSO control level; GFP response vs DMSO, % at 10 µM; 330,000 compounds, 0.51% hits;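 active means GFP response versus DMSO above a set limit, roughly screen mean plus 3 SD, cut at about 180% in these data; inconclusive means fewer than 70 cells counted for a yeast strain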;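 further: median GFP fluorescence of the barcode-gated MEP2-GFP cells per well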
An asterisk follows results filed as active; ? = inconclusive; . = no result given; ! = not confirmed by another sample; [ ] = another dose, or the depositor's remark. A selection: hits, their analogues and other compounds. The true share with any hit is near 1.1%.

SMILES | VLA-4 inh | RPL19A-GFP yeast | CIT2-GFP yeast | AGP1 TOR yeast | LAP4-GFP MLPCN | MEP2-GFP yeast
CCc1ccc(N(C(=O)c2ccco2)C(C(=O)NC2CCCC2)c2cccnc2)cc1 (configuration not stated) | -4.4 | 81.7 | ? | 13.7 | 85.5 | 139.3
N#C/C(=C\c1c(N2CCN(c3ccccc3)CC2)nc2ccccn2c1=O)C(N)=O | 20.9 | 41.3* | 88.5 | 74.2 | 99.4 | 259.6*
COc1cccc(OCC(=O)N2CCCc3ccccc32)c1 | 1.5 | 86.2 | 103.0 | 121.2 | 144.5 | 222.5*
COC(=O)c1cc(OC)c(OC)cc1NC(=O)CSc1nnnn1Cc1ccccc1 | -6.8 | 56.1 | ? | ? | 70.8 | 230.4*[may fluoresce violet]
COc1cccc(/C=N/NC(=O)c2ccncc2)c1OC(=O)c1ccc(Br)cc1 | 8.1 | 17.4*[may fluoresce violet] | ? | ? | 78.0 | 122.0
O=C1N=C(N2C=CC(=C3C=CNC=C3)C=C2)/C(=C/N=NC(=O)c2ccccc2)S1 | 15.1 | 102.9 | 105.4 | 102.3 | 95.4 | 104.0
CN(C(=O)COC(=O)/C=C/c1ccc(Cl)c(Cl)c1)c1c(N)n(Cc2ccccc2)c(=O)[nH]c1=O | 25.9 | 96.7 | 94.6 | 102.6 | 107.6 | 113.8
COc1ccc(C(=O)N(C(C)C)C(C)C)c(OC)c1 | 0.1 | 38.1*[may fluoresce violet] | ? | ? | 89.2 | 233.8*[may fluoresce violet]
Cc1ccc(C(=O)Nc2nncs2)cc1S(=O)(=O)N1CCOCC1 | 9.5 | 96.6 | 92.9 | 100.2 | 102.9 | 94.3
Cc1ccc2[nH]c(CNC(=O)c3ccc(F)cc3)cc2c1 | -13.6 | 99.0 | 97.6 | 100.3 | 101.2 | 103.1
CCCn1c(=O)c2ccccc2n2c(SC(C)C(N)=O)nnc12 (configuration not stated) | -9.5 | 33.2*[may fluoresce violet] | ? | ? | 59.0 | 198.3*[may fluoresce violet]
CCCn1c(N)c(N(CCOC)C(=O)CSc2c(Cl)cccc2Cl)c(=O)[nH]c1=O | 18.8 | 95.4 | 94.1 | 99.0 | 105.6 | 99.0
CC(=O)N/N=C/c1cc(C(C)C)cc(/C=N/NC(C)=O)c1O | -12.4 | 113.3 | ? | 49.1 | 181.1*[may fluoresce violet] | 195.0*[may fluoresce violet]
COc1ccc(S(=O)(=O)Nc2ccccc2)cc1 | -7.9 | 26.8*[may fluoresce violet] | ? | ? | 89.4 | 208.0*[may fluoresce violet]
CCn1nnnc1NC(=O)c1cccc(OC)c1 | 8.8 | 103.8 | 113.8 | 114.9 | 105.2 | 108.6
Cc1cc(C)c2oc(=O)cc(CN3CCCCC3)c2c1 | 14.9 | 105.5 | 102.2 | 98.0 | 88.9 | 101.2
O=C(Nc1nccs1)C(c1ccccc1)N1CCCCC1 (configuration not stated) | -4.7 | 96.5 | 105.6 | 101.5 | 112.4 | 186.4*
Oc1ccc(N=Nc2ccccc2C(F)(F)F)c2cccnc12 | 9.2 | 101.4 | 99.9 | 95.2 | 144.5 | 111.2
O=C(Nc1ccccc1C(=O)Nc1nnc(C(F)(F)F)s1)c1ccccc1Cl | -2.2 | 100.9 | 98.3 | 96.7 | 98.4 | 102.8
Cc1ccc(C(=O)N/C(=C\c2cn(C)c3ccccc23)C(=O)NCCN2CCOCC2)cc1 | 5.3 | 34.4*[may fluoresce violet] | ? | ? | 63.5 | 231.3*[may fluoresce violet]
Cc1ccc(/C(O)=C/C(=O)C(=O)NC23CC4CC(CC(C4)C2)C3)cc1 | 10.9 | 103.6 | 96.8 | 97.0 | 97.8 | 103.2
CC(=O)CC(c1ccccc1)c1c(O)c2ccccc2oc1=O (configuration not stated) | 2.9 | 40.4*![may fluoresce violet] | ? | ? | 98.8 | 211.7*![may fluoresce violet]
Cc1csc(NC(=O)CSc2nncn2C)n1 | -2.8 | 103.0 | 100.0 | 100.7 | 100.3 | 103.5
O=C(C1CCN(S(=O)(=O)c2cccc3nonc23)CC1)N1CCCCC1 | -12.7 | 17.4*[may fluoresce violet] | ? | ? | ? | ?
CCOc1cc(CNCC2CCCN2CC)cc(Cl)c1OC (configuration not stated) | 15.0 | 44.5*[may fluoresce violet] | ? | 25.6 | 93.5 | 222.9*[may fluoresce violet]
CC(C)C[C@H](N)C(=O)N1CCC(C(=O)N[C@H](C(=O)NC(C)c2ccccc2)C(C)C)CC1 (some centres not stated) | 4.0 | 14.9*[may fluoresce violet] | ? | ? | 77.3 | 247.2*[may fluoresce violet]
NC1=NC(=O)C(CC(=O)c2ccc(Cl)cc2)S1 (configuration not stated) | 0.5 | 98.3 | 96.4 | 94.4 | 125.2 | 183.1*
